# Data as given in PubChem BioAssay.
# Calls of active or inactive are those of the source.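 How the source made its calls, unless noted: active means inhibition at or above 50% at 10 µM; inactive means inhibition below 50%.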
# Columns and labels:
# [1] = inhibitors of TNFa-induced NFkB p65 translocation, primary screen, imaging, HUVEC, MLSMR starter and 10KST1 sets (AID 438;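 active means inhibition above 20% together with a positive visual image hit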;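 further: compound added about 3h40 before a 20 min TNFalpha stimulation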;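 on inhibition: signal is the nuclear over cytoplasmic p65 intensity ratio per well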); settings: HUVEC TNFa-induced p65 nuclear translocation; cell count: measured here: nuclei count (cytotoxicity indicator), at 2.08 µM; inhibition: at 2 µM, stronger effect = higher value, 0% TNFa-plus-vehicle, 100% no-TNFa wells
# [2] = reduction of polyQ htt aggregates in cells – imaging, exon1htt(103Q)mCFP cells, high-content imaging, primary screen (AID 483;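 active means visual image review flags a hit and inhibition of aggregation exceeds 20%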;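 further: compound exposure lasted 3 days before fixation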;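 on nuclei count: percent of the per-plate median nuclei count of sample wells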); settings: exon1htt(103Q)mCFP cell line, aggregate imaging, at 2 µM; inhibition of aggregation: stronger effect = higher value; nuclei count: measured here: cell count, toxicity
# [3] = endothelial E-selectin expression blockers – imaging, HUVEC, immunofluorescence, MLSMR starter and 10KST1 sets, primary screen (AID 487;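 active means visually confirmed hit in the image check and inhibition above 20%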;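 on inhibition: signal is fraction of cell area covered by stained E-selectin grains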;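 on nuclei count: 100% = median nuclei count of all wells on the same plate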); settings: HUVEC TNFalpha-induced E-selectin immunofluorescence imaging, at 2 µM; inhibition: stronger effect = higher value; nuclei count: measured here: cell number, toxicity
# [4] = target: Voltage-gated potassium channel subunit beta-2 (Rattus norvegicus) (UniProt P62483); assay: inhibitors of rat Kvbeta2 reductase activity – biochemical, NADPH fluorescence, primary screen (AID 622;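 active means fluorescence slope higher than the sample average by over 3 SD, cut at about -0.22 in these data, passing the limit was not always enough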;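 further: slope of raw intensity against log time taken from 70 to 1610 s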); settings: recombinant KvBeta, 4-cyanobenzaldehyde reduction, at 10 µM, stronger effect = higher value
# [5] = target: Voltage-gated potassium channel subunit beta-2 (Rattus norvegicus) (UniProt P62483); assay: enhancers of rat Kvbeta2 NADPH turnover – biochemical, NADPH fluorescence, primary screen (AID 623;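 active means NADPH fluorescence slope more negative than the mean of all samples by about 3 SD, 99.7% confidence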;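 further: fluorescence intensity change per second fitted from 20 to 320 s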); settings: Recombinant KvBeta, NADPH fluorescence decrease slope, 10 min; at 10 µM; stronger effect = lower value
# [6] = target: Alpha-2C adrenergic receptor (Homo sapiens) (UniProt P18825); assay: compounds altering alpha2C-coupled GIRK flux – cell-based, HEK293 alpha2C/GIRK1/2, thallium flux, primary screen (AID 624;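 active means fluorescence slope after compound addition differing from the mean of all screened samples at 99.7% confidence, in either direction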;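 further: slope of fluorescence ratio to pre-addition baseline per second over 15 to 24 s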); settings: thallium flux BTC fluorescence, at 10 µM, actives lie on both sides
# [7] = blockers of RIG-like receptor reporter activation – cell-based, Sendai virus stimulus, luciferase, 10K MLSCN set, TLR/RLR signaling modifier project, primary screen (AID 602276); settings: HEK293 RL24 IRF3 luciferase reporter, at 10 µM, stronger effect = higher value;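 further: firefly luciferase from ISG56 promoter only with Renilla not read in this screen; 0% = Sendai virus plus DMSO and 100% = medium plus DMSO without virus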
# [8] = TLR3 IRF3 reporter activation blockers – cell-based, poly I:C stimulus, luciferase, 10K MLSCN set, primary screen (AID 602277;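 active means inhibition of the reporter signal at or above 50%; inactive means inhibition below 50%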); settings: HEK293-TLR3 RL24 IRF3 luciferase reporter, at 10 µM, stronger effect = higher value
# Chain of Voltage-gated potassium channel subunit beta-2 (Rattus norvegicus) (P62483 whole entry, looked up): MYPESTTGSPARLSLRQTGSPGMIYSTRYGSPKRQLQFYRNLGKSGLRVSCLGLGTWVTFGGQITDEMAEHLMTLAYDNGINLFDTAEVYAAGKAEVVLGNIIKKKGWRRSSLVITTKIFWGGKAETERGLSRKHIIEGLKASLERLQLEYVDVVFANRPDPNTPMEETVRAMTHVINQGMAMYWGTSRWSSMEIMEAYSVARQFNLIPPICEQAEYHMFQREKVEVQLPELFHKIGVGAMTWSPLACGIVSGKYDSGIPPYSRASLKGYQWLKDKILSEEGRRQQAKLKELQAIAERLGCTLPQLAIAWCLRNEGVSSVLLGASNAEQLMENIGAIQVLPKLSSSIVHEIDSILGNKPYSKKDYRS
# Chain of Alpha-2C adrenergic receptor (Homo sapiens) (P18825 whole entry, looked up): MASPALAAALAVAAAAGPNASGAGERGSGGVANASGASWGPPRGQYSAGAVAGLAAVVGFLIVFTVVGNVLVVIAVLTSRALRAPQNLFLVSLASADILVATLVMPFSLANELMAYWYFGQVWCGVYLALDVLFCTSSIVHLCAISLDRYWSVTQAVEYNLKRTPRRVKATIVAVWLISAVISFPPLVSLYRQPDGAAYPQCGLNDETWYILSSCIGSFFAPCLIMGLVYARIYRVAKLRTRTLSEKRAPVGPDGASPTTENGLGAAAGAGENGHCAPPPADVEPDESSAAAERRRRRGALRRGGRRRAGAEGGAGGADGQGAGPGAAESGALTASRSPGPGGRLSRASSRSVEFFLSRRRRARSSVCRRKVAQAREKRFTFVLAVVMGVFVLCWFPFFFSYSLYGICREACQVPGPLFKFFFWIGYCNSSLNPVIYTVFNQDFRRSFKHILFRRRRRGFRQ
SMILES,cell count [1],inhibition [1],inhibition of aggregation [2],nuclei count [2],inhibition [3],nuclei count [3],fluorescence slope [4],NADPH fluorescence slope [5],slope [6],inhibition [7],inhibition [8]
COc1cc(C(c2sc3nc(C)nn3c2O)N2CC(C)CC(C)C2)cc(OC)c1OC (centres undefined),468,-3.4% (inactive),-10.7% (inactive),114%,-18.2% (inactive),109%,-0.505 (inactive),-0.00015 (inactive),0.00579 (inactive),9.58% (inactive),18.7% (inactive)
CCOC(=O)CN(C(=O)c1ccccc1)c1ccccc1C,600,-2.5% (inactive),-11.5% (inactive),108%,36% (inactive),72.6%,-0.419 (inactive),1.1e-05 (inactive),0.00342 (inactive),3.43% (inactive),31% (inactive)
Cc1ccccc1NC(=O)CSc1nc(N)c(C#N)c(-c2cccs2)c1C#N,440,-0.3% (inactive),-16.8% (inactive),110%,-12.2% (inactive),98.8%,-0.475 (inactive),-4.8e-05 (inactive),0.00696 (inactive),11.6% (inactive),14.3% (inactive)
O=C(NC1CCCc2ccccc21)C1CCN(c2nnc(-n3cccc3)s2)CC1 (centres undefined),686,-6% (inactive),-12.1% (inactive),116%,-65.3% (inactive),114%,-0.583 (inactive),-3e-05 (inactive),0.00726 (inactive),7.01% (inactive),18.7% (inactive)
C=CCN1C(=O)CS/C1=N/c1nccs1,785,-8.5% (inactive),3.5% (inactive),107%,-5.5% (inactive),101%,-0.459 (inactive),-1.1e-05 (inactive),0.00406 (inactive),15.5% (inactive),14.3% (inactive)
CN=C(Nc1ccc2c(c1)OCO2)SC1CC(=O)N(c2ccccc2)C1=O (centres undefined),699,11% (inactive),6.4% (inactive),95.4%,7.9% (inactive),112%,-0.381 (inactive),-3.2e-05 (inactive),0.00557 (inactive),10% (inactive),17.2% (inactive)
Cc1ccc2c(C)nc(Nc3nc(CSc4nnnn4-c4ccccc4)cc(=O)[nH]3)nc2c1,352,-3.8% (inactive),-22.3% (inactive),100%,-54.7% (inactive),101%,-0.6 (inactive),-3.4e-05 (inactive),0.00691 (inactive),8.72% (inactive),-4.56% (inactive)
Cc1ccccc1C(=O)Nc1c(C(=O)N2CCCC2)cnn1-c1ccccc1,314,-6.8% (inactive),2.8% (inactive),83.6%,-34.4% (inactive),84%,-0.596 (inactive),-2.6e-05 (inactive),0.00707 (inactive),13.2% (inactive),26.1% (inactive)
CSc1ccc(-c2nc(CSCC(=O)N3CCOCC3)c(C)o2)cc1,243,2.7% (inactive),-6% (inactive),89.5%,-16.1% (inactive),101%,-0.523 (inactive),-5.8e-05 (inactive),0.00525 (inactive),-23.3% (inactive),-88.4% (inactive)
COCCn1c(SCC(=O)N(C(C)C)C(C)C)nnc1-c1cc2ccccc2cc1O,362,0% (inactive),25.9% (inactive),88.5%,-1% (inactive),97.7%,-0.366 (inactive),1.3e-05 (inactive),0.00457 (inactive),11.9% (inactive),20.1% (inactive)
O=C(COc1ccc(S(=O)(=O)NC2CCCCC2)cc1Cl)NCC1CCCO1 (centres undefined),310,-13.4% (inactive),-14.2% (inactive),124%,-111% (inactive),95.6%,-0.415 (inactive),-1.9e-05 (inactive),0.00646 (inactive),3.07% (inactive),9.97% (inactive)
Cc1ccc(-c2noc(C3CCCN(C(=O)c4ccccc4)C3)n2)o1 (centres undefined),490,5.2% (inactive),-19.1% (inactive),112%,-102% (inactive),125%,-0.372 (inactive),-1.7e-05 (inactive),0.00371 (inactive),-20% (inactive),-111% (inactive)
Cc1ccc(C(=O)N2CCN(C(=O)c3ccc(C)c(C)c3)C(C)C2)cc1C (centres undefined),409,-0.7% (inactive),-2.3% (inactive),94.3%,-179% (inactive),200%,-0.264 (inactive),-5.3e-05 (inactive),0.00164 (inactive),4.92% (inactive),22.7% (inactive)
O=C(Nc1ccccc1N1CCN(c2ccc(F)cc2)CC1)c1ccccc1,423,7.6% (inactive),-1% (inactive),104%,-122% (inactive),134%,-0.44 (inactive),-3.4e-05 (inactive),0.00515 (inactive),14% (inactive),21.1% (inactive)
CCOc1ccc(C2CC(c3cccc(OC)c3)Nc3nc(N)nn32)cc1 (centres undefined),562,5.4% (inactive),15.4% (inactive),100%,36.3% (inactive),97.4%,-0.619 (inactive),7.9e-07 (inactive),0.00629 (inactive),-7.71% (inactive),-1.03% (inactive)
CCN(CC)c1ccc(/C=N/n2nnnc2N)c(O)c1,428,-1.1% (inactive),-13.8% (inactive),101%,-29.5% (inactive),130%,-0.413 (inactive),6.9e-05 (inactive),0.00627 (inactive),4.84% (inactive),1.57% (inactive)
CC(C)CCNC(=O)NC(=O)COc1ccccc1C#N,381,-23.5% (inactive),15.6% (inactive),102%,-71.3% (inactive),111%,-0.586 (inactive),-8.5e-06 (inactive),0.00627 (inactive),-47.7% (inactive),-112% (inactive)
COc1ccc2c(c1OC)C(=O)N(c1ccc3c(c1)CCC3)C2=O,683,-13.1% (inactive),-0.9% (inactive),103%,-10.6% (inactive),107%,-0.499 (inactive),3.4e-05 (inactive),0.00573 (inactive),8.67% (inactive),-9.24% (inactive)
COc1ccccc1N1CCN(C(=O)N2CCOCC2)CC1,683,-8.1% (inactive),-2.9% (inactive),100%,-80.8% (inactive),107%,-0.417 (inactive),-6.2e-05 (inactive),0.00512 (inactive),19% (inactive),26.2% (inactive)
